# The entries come from a sample that favours hits as a whole.
# ROCK2 blocker: inhibitors of human Rho kinase 2. AID 604. inhibition, % at 6 µM. 60,000 compounds, 0.35% hits. purified ROCK2, Kinase-Glo ATP depletion luminescence;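 active = inhibition above the screen-wide mean inhibition plus 3 SD, cut at about 18% in these data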;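 note: plate controls were DMSO wells for no effect and Y-27632 control wells after no-enzyme background subtraction for full effect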
# PKA inh: PKA (human) kinase inhibition; AID 524; 65,000 compounds, 0.1% hits; PKA Kemptide phosphorylation, Kinase-Glo ATP luminescence; P17612; inhibition, % at 6 µM;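 active = inhibition above the screen-wide mean inhibition plus 3 SD, cut at about 21% in these data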
# TNAP act mid DEA: activates human TNAP at intermediate phosphate acceptor concentration; purified TNAP, CDP-star luminescence, 100 mM DEA, 30 min; stronger effect = higher value; scale: 0 levamisole-inhibited, 1 vehicle-only enzyme; activation factor at 20 µM; 64,000 tested, under 10 active;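 active = activation factor of at least 2 at 20 µM, relative to controls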
# Target sequence (P05186 whole entry, looked up): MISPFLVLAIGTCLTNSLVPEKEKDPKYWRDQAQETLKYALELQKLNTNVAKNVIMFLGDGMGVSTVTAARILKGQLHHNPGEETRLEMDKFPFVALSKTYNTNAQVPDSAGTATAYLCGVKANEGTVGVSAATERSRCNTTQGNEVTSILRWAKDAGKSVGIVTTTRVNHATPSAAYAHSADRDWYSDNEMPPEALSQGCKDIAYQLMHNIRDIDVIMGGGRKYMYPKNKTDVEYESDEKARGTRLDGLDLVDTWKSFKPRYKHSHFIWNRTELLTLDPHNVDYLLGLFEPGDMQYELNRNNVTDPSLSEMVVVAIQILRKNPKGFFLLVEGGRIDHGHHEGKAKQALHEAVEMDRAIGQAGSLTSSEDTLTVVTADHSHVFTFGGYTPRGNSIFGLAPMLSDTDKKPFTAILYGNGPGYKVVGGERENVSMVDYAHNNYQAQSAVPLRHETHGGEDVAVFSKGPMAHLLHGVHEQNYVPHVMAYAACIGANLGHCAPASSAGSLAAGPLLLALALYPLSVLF
# The depositor's hits bear a star; . = no result given.
SMILES,ROCK2 blocker,PKA inh,TNAP act mid DEA
CC(C)OC(=O)C1C(=O)NC2(C)CC1c1ccccc1O2 (configuration not stated),.,3.7,0.9
Cc1[nH]c2ccccc2c1C1=CCNCC1,26.2*,18.5,0.9
CC(C)[C@@]1(NC(=O)[C@@H]2C=C3c4cccc5[nH]cc(c45)C[C@H]3N(C)C2)O[C@@]2(O)[C@@H]3CCCN3C(=O)[C@H](Cc3ccccc3)N2C1=O,12.9,-6.0,1
CSc1nnc(C2CCNCC2)n1C,-5.7,-4.5,1
CC(C)[C@H]1C(=O)N2CCC[C@H]2[C@]2(O)O[C@](NC(=O)[C@@H]3C=C4c5cccc6[nH]cc(c56)C[C@H]4N(C)C3)(C(C)C)C(=O)N12,36.3*,3.9,0.9
CCn1nc(-c2cccs2)nc2c(=O)n(C)c(=O)nc1-2,69.0*,2.1,0.9
Cc1cccnc1NC1=NCC(C)S1 (configuration not stated),-5.7,-0.8,0.9
O[C@@H]1CCCC[C@H]1N1CCC(c2ccccc2)CC1,1.7,2.9,0.9
C(#CCN1CCOCC1)COC/C=C/c1ccccc1,2.3,10.7,0.9

# Assay outcomes as filed in PubChem.
